14 molecules from PubChem BioAssay (NCI) can be followed below.

Test systems include SR leukemia; RPMI-8226 leukemia; OVCAR-8 ovarian; OVCAR-5 ovarian; OVCAR-4 ovarian; SK-OV-3 ovarian; IGROV1 ovarian; OVCAR-3 ovarian; HS 578T breast; NCI/ADR-RES ovarian.
What all share (test): NCI-60 one-dose screen, 48 h (100 = growth as untreated, 0 = no growth, -100 = all killed)
What all share (conditions): 10 µM unless noted

This is part of a sample that, as a whole, favours compounds with a hit. Of some 83,000 tested, about 20% had one in any assay.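 Percent growth is the endpoint: 0 to 100 indicates growth inhibition (40 means 60% inhibition), 0 means no net growth, and negative values indicate cell death.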 A number with no mark means an inactive call. The source made the active and inactive calls. How the source made its calls: active means growth percent below 10; inactive means the rest.

With `CCOC(=O)N1CCN(CCCCl)CC1`, the growth in the experiment with SR leukemia is 97.1%; in the experiment with RPMI-8226 leukemia, 114%; in the experiment with OVCAR-8 ovarian it was 98.8%; with OVCAR-5 ovarian, 93.3%; in the experiment with OVCAR-4 ovarian it was 109%; with SK-OV-3 ovarian it was 126%. For the same molecule, the growth is 97.1% in the experiment on IGROV1 ovarian, 119% with OVCAR-3 ovarian, 108% with HS 578T breast and 102% in the experiment on NCI/ADR-RES ovarian.

`CC[C@H](CC[C@@H](C)[C@H]1CC[C@H]2[C@@H]3CC=C4C[C@@H](OCCc5nn[nH]n5)CC[C@]4(C)[C@H]3CC[C@]12C)C(C)C`: the growth with SR leukemia was 105%; with RPMI-8226 leukemia, 113%; in the experiment on OVCAR-8 ovarian, 108%; in the experiment on OVCAR-5 ovarian, 108%; in the experiment with OVCAR-4 ovarian, 104%; in the experiment on SK-OV-3 ovarian, 96.8%. Besides, the growth in the experiment on IGROV1 ovarian is 100%; in the experiment with OVCAR-3 ovarian, 103%; in the experiment with HS 578T breast it was 113%; in the experiment with NCI/ADR-RES ovarian, 98.3%.

Regarding `CC[C@H](C)[C@@H]1NC(=O)[C@H](Cc2ccc(O)cc2)N(C)C(=O)[C@H](Cc2ccccc2)NC(=O)CN(C)C(=O)[C@@H]2CCCN2C(=O)[C@@H](Cc2ccccc2)N(C)C(=O)[C@H](CC(C)C)NC1=O`, the growth in the experiment on SR leukemia was 4.5% (active); in the experiment with RPMI-8226 leukemia it was -33.3% (active); in the experiment on OVCAR-8 ovarian, 5.34% (active); with OVCAR-5 ovarian it was -7.89% (active); with OVCAR-4 ovarian, -4.8% (active); in the experiment on SK-OV-3 ovarian it was 4.76% (active). The growth was -8.42% (active) with IGROV1 ovarian, -10.7% (active) with OVCAR-3 ovarian, -12% (active) in the experiment on HS 578T breast and 70.7% in the experiment with NCI/ADR-RES ovarian.

`COc1cccc(NC(=O)c2cccc(-c3cc(=O)c4c(OC)c(OC)c(OC)cc4o3)c2)c1`: the growth in the experiment with SR leukemia is 41.9%; in the experiment with RPMI-8226 leukemia, 17%; with OVCAR-8 ovarian, 47%; in the experiment with OVCAR-5 ovarian it was 90.1%; in the experiment on OVCAR-4 ovarian, 62.6%; in the experiment on SK-OV-3 ovarian, 109%. Besides, the values for the growth in the experiment with IGROV1 ovarian, with OVCAR-3 ovarian and in the experiment on NCI/ADR-RES ovarian were 53.3%, 66.6% and 64.8%, respectively.

Consider `N#Cc1c(NC(=O)c2cccc(Br)c2)sc2c1CCCC2`, for which the growth was 31.9% with SR leukemia; 77.8% in the experiment with RPMI-8226 leukemia; 81.9% in the experiment on OVCAR-8 ovarian; 90.5% in the experiment with OVCAR-5 ovarian; 75.1% in the experiment on OVCAR-4 ovarian; 85.2% with SK-OV-3 ovarian. Besides, the growth in the experiment with IGROV1 ovarian is 67.4%; in the experiment with OVCAR-3 ovarian, 95%; in the experiment on HS 578T breast it was 80.7%; in the experiment with NCI/ADR-RES ovarian, 76.8%.

As to `CC[N+](CC)(CCCC(C)[N+]1(Cc2ccccc2)C(C)=CC=C1C)Cc1ccccc1` (configuration not stated), the growth in the experiment on SR leukemia was 90.1%; with RPMI-8226 leukemia it was 33.6%; in the experiment on OVCAR-8 ovarian, 101%; in the experiment with OVCAR-5 ovarian, 88.1%; in the experiment on OVCAR-4 ovarian, 62.1%; with SK-OV-3 ovarian it was 101%. Moreover, the growth is 62.4% in the experiment on IGROV1 ovarian, 64% in the experiment with OVCAR-3 ovarian and 97.7% with NCI/ADR-RES ovarian.

As for `COc1ccc(-c2nn(Cc3ccccc3)c3c2-c2oncc2CC3)cc1OC`, the growth with SR leukemia is 63.2%; in the experiment on RPMI-8226 leukemia, 98.5%; with OVCAR-8 ovarian, 89%; with OVCAR-5 ovarian, 103%; in the experiment with OVCAR-4 ovarian it was 86.8%; with SK-OV-3 ovarian it was 137%. The results for the growth with IGROV1 ovarian, in the experiment on OVCAR-3 ovarian and in the experiment on NCI/ADR-RES ovarian were 124%, 113% and 82.6%, respectively.

Take `COc1ccc2c(c1)OC1=C(C(=O)OC1)C2c1cc(OC)c(OC)c(OC)c1` (configuration not stated): the growth in the experiment with SR leukemia is 15.3%; with RPMI-8226 leukemia it was 11.5%; in the experiment on OVCAR-8 ovarian it was 21.1%; with OVCAR-5 ovarian, 32.7%; in the experiment with OVCAR-4 ovarian it was 56.3%; in the experiment with SK-OV-3 ovarian, 13%. Further, the results for the growth in the experiment on IGROV1 ovarian, in the experiment on OVCAR-3 ovarian and with NCI/ADR-RES ovarian were 49%, -55.9% (active) and 1.95% (active), respectively.

On to `ClCC1(Cn2cnc3c(Cl)nc(Cl)nc32)COC1`, for which the growth in the experiment with SR leukemia is 86.1%; with RPMI-8226 leukemia, 87.7%; with OVCAR-8 ovarian it was 105%; with OVCAR-5 ovarian, 99.5%; in the experiment with OVCAR-4 ovarian it was 93.3%; with SK-OV-3 ovarian it was 93.8%. Besides, the growth was 90.8% in the experiment with IGROV1 ovarian, 84.4% with OVCAR-3 ovarian and 106% with NCI/ADR-RES ovarian.

For the molecule `CCN(CC)CCCC(C)Nc1cc(-c2cccc(OC(F)(F)F)c2)nc2ccc(N3CCCC3)cc12` (configuration not stated), the growth in the experiment on SR leukemia is -31.6% (active); in the experiment with RPMI-8226 leukemia, -37% (active); in the experiment with OVCAR-8 ovarian it was -5.79% (active); in the experiment with OVCAR-5 ovarian, 31.1%; in the experiment with OVCAR-4 ovarian, 34.8%; in the experiment on SK-OV-3 ovarian, 82%. For the same molecule, the growth in the experiment on IGROV1 ovarian was 29.9%; in the experiment with OVCAR-3 ovarian, 0.648% (active); in the experiment on NCI/ADR-RES ovarian, 13.4%.

Regarding `CN1CCN(c2c(F)cc(NC3=C(Cl)C(=O)c4ncccc4C3=O)cc2F)CC1`, the growth in the experiment on SR leukemia is 4.88% (active); in the experiment with RPMI-8226 leukemia, 67.1%; in the experiment with OVCAR-8 ovarian, 78.1%; in the experiment on OVCAR-5 ovarian it was 105%; in the experiment on OVCAR-4 ovarian, -87.8% (active); in the experiment with SK-OV-3 ovarian, 101%. In addition, the growth in the experiment with IGROV1 ovarian was 57.4%; in the experiment on OVCAR-3 ovarian, -28% (active); in the experiment on HS 578T breast it was 97.2%; in the experiment on NCI/ADR-RES ovarian it was 89.7%.

Consider `OC(c1ccccc1)c1ccccn1` (configuration not stated), for which the growth in the experiment on SR leukemia is 99.1%; in the experiment on RPMI-8226 leukemia it was 101%; in the experiment with OVCAR-8 ovarian it was 95.9%; in the experiment with OVCAR-5 ovarian, 108%; in the experiment on OVCAR-4 ovarian it was 116%; in the experiment with SK-OV-3 ovarian it was 92%. The values for the growth in the experiment on IGROV1 ovarian, in the experiment with OVCAR-3 ovarian and in the experiment on NCI/ADR-RES ovarian were 106%, 105% and 110%, respectively.

For `O=C(/C=C\c1ccc(OCCCCCC[P+](c2ccccc2)(c2ccccc2)c2ccccc2)cc1)c1ccc2c(c1)OCCO2`, the growth was -18.9% (active) in the experiment on SR leukemia; -41.7% (active) in the experiment on RPMI-8226 leukemia; 1.04% (active) in the experiment on OVCAR-8 ovarian; 13.9% in the experiment on OVCAR-5 ovarian; -3.06% (active) in the experiment with OVCAR-4 ovarian; -23.8% (active) in the experiment with SK-OV-3 ovarian. Also, the growth in the experiment on IGROV1 ovarian was 5.29% (active); in the experiment with OVCAR-3 ovarian it was -27% (active); with HS 578T breast, 7.53% (active); in the experiment with NCI/ADR-RES ovarian it was 78.1%.

In the case of `O=C(Nc1ccc(Nc2ncccn2)cc1)NC1C=c2ccccc2=CC1` (configuration not stated), the growth in the experiment on SR leukemia was 98.1%; in the experiment on RPMI-8226 leukemia, 100%; in the experiment on OVCAR-8 ovarian it was 98.1%; with OVCAR-5 ovarian, 108%; in the experiment with OVCAR-4 ovarian it was 111%; in the experiment on SK-OV-3 ovarian, 106%. The growth was 106% in the experiment on IGROV1 ovarian, 107% in the experiment on OVCAR-3 ovarian and 106% in the experiment on NCI/ADR-RES ovarian.
